Drawing on PubChem BioAssay (NCI), this text covers growth for eight molecules.

Several values for one entry are separate records, joined by “and”; a condition that tells them apart may be missing. Equal entries are not always repeated. Compounds without any hit were thinned out: in the full panel of roughly 83,000, 20% have a hit.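 Compound tested at a single concentration for 48 hours in 96-well plates; a percent growth value below 10 was scored as active.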 Unmarked numbers belong to inactive results. Activity calls are given as the source filed them.

Experiment in all cases: NCI-60 one-dose screen, 48 h (100 = growth as untreated, 0 = no growth, -100 = all killed)
The subject of assay [1] is HCT-15 colon. As to conditions: 10 µM unless noted.
Assay [2] relates to SNB-75 CNS.
Assay [3] relates to SNB-19 CNS.
Assay [4] relates to U251 CNS. As to conditions: 10 µM unless noted.
For assay [5], the system named is PC-3 prostate. To be noted: 10 µM unless noted.
Assay [6] concerns SK-MEL-5 melanoma.
For assay [7], the system named is UACC-62 melanoma.
Assay [8] deals with LOX IMVI melanoma. To be noted: 10 µM unless noted.
The test system of assay [9] is SK-MEL-28 melanoma. As to conditions: 10 µM unless noted.
Assay [10] relates to SK-MEL-2 melanoma.
Assay [11] concerns EKVX NSCLC. As to conditions: 10 µM unless noted.
In assay [12] the test system is SN12C renal.
Assay [13] relates to UO-31 renal.
The subject of assay [14] is TK-10 renal.
Assay [15] deals with ACHN renal.
Assay [16] deals with CAKI-1 renal.
Assay [17] has as its system A498 renal.
Assay [18] relates to CCRF-CEM leukemia. To be noted: 10 µM unless noted.
Assay [19] has as its system MOLT-4 leukemia.
The subject of assay [20] is HT29 colon.

As to `CCCCCCCCCCCCCCCC[N+](C)(CCO)Cc1cnc[nH]1` (stereo not drawn), the growth in assay [1] is 23.5%; in [2] (10 µM unless noted), -86.6% (active); in [3] (10 µM unless noted), -98.8% (active); in assay [4], -86.5% (active); in [5] it was -37.5% (active); in [6] (10 µM unless noted), -99.8% (active). For the same molecule, the growth in [7] (10 µM unless noted) is -76.4% (active); in assay [8] it was -79% (active); in assay [9], -43.2% (active); in assay [10] (10 µM unless noted), -78.5% (active); in assay [11], 38.1%; in assay [12] (10 µM unless noted) it was -4.78% (active). In addition, the growth in assay [13] (10 µM unless noted) was 27.6%; in [14] (10 µM unless noted), -35.1% (active); in [15] (10 µM unless noted) it was 3.11% (active); in assay [16] (10 µM unless noted), 40.9%.

Turning to `COc1cc(/C=C/C(C)=O)ccc1O`, the growth in [1] is 96.9% and 96.3%; in assay [2] (10 µM unless noted) it was 98.4% and 82.5%; in assay [3] (10 µM unless noted), 98.3% and 112%; in [4], 103% and 104%; in [5], 92.5% and 102%; in assay [6] (10 µM unless noted) it was 97% and 113%. Further, the growth in [7] (10 µM unless noted) is 88.5% and 107%; in assay [9], 112% and 103%; in [10] (10 µM unless noted) it was 105%; in assay [11] it was 91.8% and 112%; in assay [12] (10 µM unless noted), 98.1% and 104%; in [13] (10 µM unless noted), 66% and 88.4%. Further, the growth is 97.7% and 142% in [14] (10 µM unless noted); 95.9% and 95% in assay [15] (10 µM unless noted); 93.4% and 115% in assay [16] (10 µM unless noted); 79.1% and 116% in [17] (10 µM unless noted); 28.4% and 78.1% in assay [18]; 95.8% and 87.2% in [19] (10 µM unless noted).

As for `O=C(/C=C\c1cc(Br)ccc1O)/C=C/c1cc(Br)ccc1O`, the growth is 0% (active) in assay [1]; -8.46% (active) in assay [2] (10 µM unless noted); -82.6% (active) in assay [4]; -16% (active) in assay [5]; -87.5% (active) in assay [6] (10 µM unless noted); -67.5% (active) in [7] (10 µM unless noted). Besides, the growth in assay [8] was -95.6% (active); in assay [10] (10 µM unless noted), -63.1% (active); in assay [11], 8.88% (active); in assay [12] (10 µM unless noted) it was -55.4% (active); in assay [13] (10 µM unless noted) it was -72.9% (active); in [14] (10 µM unless noted) it was -20% (active). For the same molecule, the growth was -59.8% (active) in assay [15] (10 µM unless noted), -2.63% (active) in [16] (10 µM unless noted), -70.1% (active) in assay [17] (10 µM unless noted) and 0.164% (active) in assay [19] (10 µM unless noted).

In the case of `Cc1ccc2nc(C[n+]3ccc4ccccc4c3)ccc2c1`, the growth in assay [1] was 99%; in assay [20] (10 µM unless noted) it was 37.3%; in [2] (10 µM unless noted), 58.9%; in assay [4], 42.1%; in [7] (10 µM unless noted) it was 69.8%; in assay [10] (10 µM unless noted) it was 78.8%. The growth was 72.2% in [11]; 39.3% in assay [12] (10 µM unless noted); 85.7% in assay [13] (10 µM unless noted); 95% in assay [14] (10 µM unless noted); 101% in [15] (10 µM unless noted); 98.3% in [16] (10 µM unless noted). Besides, the results for the growth in assay [18] and in assay [19] (10 µM unless noted) were 52.6% and 71.9%, respectively.

`COc1ccc(-c2cscc2N)cc1`: the growth was 97.7% in [20] (10 µM); 52% in assay [20] (100 µM); 88.8% in [2] (10 µM); 51.9% in assay [2] (100 µM); 82.9% in assay [3] (10 µM); 57.6% in [3] (100 µM). The growth in assay [4] is 38.5% [100 µM]; in assay [6] (10 µM), 48.8%; in [6] (100 µM), 33.1%; in [7] (10 µM), 43.4%; in assay [7] (100 µM), -9.3% (active); in [10] (10 µM) it was 95.1%. The growth in [10] (100 µM) was 24.6%; in assay [11], 51.4% [100 µM]; in assay [12] (10 µM) it was 71.2%; in assay [12] (100 µM), 55.1%; in assay [13] (10 µM), 78%; in assay [13] (100 µM), 27%. Besides, the growth in [14] (10 µM) was 101%; in assay [14] (100 µM), 74.4%; in assay [15] (10 µM) it was 54.7%; in [15] (100 µM), 40.7%; in [16] (10 µM), 70.9%; in assay [16] (100 µM), 29.2%. The growth was 83.3% in assay [17] (10 µM); 80.6% in assay [17] (100 µM); 31.3% [100 µM] in assay [18]; 66.4% in assay [19] (10 µM); 38.6% in assay [19] (100 µM).

Regarding `O=[N+]([O-])c1ccc2c(N=Nc3ccc4ccccc4c3O)c(O)cc(S(=O)(=O)O)c2c1`, the growth in assay [1] was 85.1%; in assay [2] (10 µM unless noted), 105%; in [4], 57.7%; in [5], 77.2%; in assay [6] (10 µM unless noted), 85%; in assay [7] (10 µM unless noted) it was 79.4%. In addition, the growth was 66.2% in [8]; 102% in assay [10] (10 µM unless noted); 95.2% in [11]; 62.6% in [13] (10 µM unless noted); 91.6% in assay [14] (10 µM unless noted); 78.7% in assay [15] (10 µM unless noted). Also, the growth in assay [16] (10 µM unless noted) was 60.1%; in [17] (10 µM unless noted), 108%; in assay [18], 63.6%; in assay [19] (10 µM unless noted), 91.7%.

For the molecule `CCC(=O)Sc1ccccc1C(=O)Nc1ccc(Cl)cc1`, the growth in assay [1] was 46%; in assay [2] (10 µM unless noted) it was 76.7%; in assay [3] (10 µM unless noted) it was 76.1%; in assay [4] it was 36.5%; in [6] (10 µM unless noted) it was 25.2%; in assay [7] (10 µM unless noted), 54.1%. Also, the growth in [9] was 49.8%; in assay [10] (10 µM unless noted), 133%; in assay [11], 29.5%; in [12] (10 µM unless noted), 49.5%; in assay [13] (10 µM unless noted), 61.6%; in assay [14] (10 µM unless noted), 69.4%. For the same molecule, the growth in [15] (10 µM unless noted) was 73.2%; in assay [16] (10 µM unless noted) it was 31.9%; in assay [18] it was 27.1%; in [19] (10 µM unless noted), 30.9%.

As to `CC(=Nc1ccc(N(C)C)cc1)c1ccccc1`, the growth in assay [1] is 68.5%; in assay [2] (10 µM unless noted), 86%; in [4], 27.2%; in [5], 37.8%; in assay [6] (10 µM unless noted), 54.6%; in [7] (10 µM unless noted), 68%. In addition, the growth in assay [8] is 60.2%; in assay [9], 65.4%; in [10] (10 µM unless noted) it was 78.4%; in [11], 58.6%; in assay [12] (10 µM unless noted), 50.4%; in assay [13] (10 µM unless noted), 55%. The growth in [14] (10 µM unless noted) is 72.6%; in assay [15] (10 µM unless noted), 59.8%; in assay [16] (10 µM unless noted), 79.8%; in assay [17] (10 µM unless noted), 70.4%; in assay [18], 52.2%; in assay [19] (10 µM unless noted), 66.7%.
